Results filed as inconclusive are left out. Activity calls are given as the source filed them. Calls come from the whole dose curve; as a rule, active = well fitted cell-killing curve with a large enough effect in the repeat runs; inconclusive = weak or mixed curves, or effect the other way; inactive = no such curve, though single readings can be large or run the other way.
Experiment: qHTS assay to identify small molecule agonists of the vitamin D receptor (VDR) signaling pathway - cell viability counter screen (AID 743224); note: nearly all actives have a fitted effect of over 50% in size
Details: VDR-bla HEK293T viability, CellTiter-Glo luminescence, 16 h; series mostly up to 62.6 µM; activity change, negative = cytotoxicity: at the top concentration
Excerpt: U.S. Tox21 Program National Center for Advancing Translational Sciences [NCATS] NIH Chemical Genomics Center [NCGC] U.S. Environmental Protection Agency [EPA] National Institutes of Environmental Health Sciences [NIEHS] National Toxicology Program [NTP] U.S. Food and Drug Administration [FDA] Tox21 Assay Overview: The vitamin D receptor (VDR), a member of nuclear hormone receptor superfamily, plays a critical role in calcium homeostasis and bone metabolism. It is also involved in cell differentiation and growth, and thrombogenicity. […] The cytotoxicity of the Tox21 compound library against the VDR-bla cell line was tested in parallel by measuring the cell viability using CellTiter-Glo assay (Promega, Madison, WI) in the same wells.
Tox21 Assay Protocol Summary: VDR-bla cells were dispensed at 2,000 cells/6 uL/well into black wall/clear-bottom 1536-well plates using a Multidrop Combi (Thermo Fisher Scientific, Waltham, MA) dispenser. After the assay plates were incubated at a 37C and 5% CO2 for 4 h, 23 nL of compounds dissolved in DMSO, positive controls or DMSO only was transferred to the assay plate by a Pintool station (Kalypsys, San Diego, CA). The plates were incubated at 37C and 5% CO2 for 16 h. After 1 uL of LiveBLAzerTM B/G FRET substrate was added using a Bioraptr Flying Reagent Dispenser (FRD) workstation (Beckman Coulter, Indianapolis, IN, USA), the plates were incubated at room temperature for 2 h, and fluorescence intensity was measured by an Envision plate reader (PerkinElmer, Shelton, CT). For cell viability readout that measures cytotoxicity, 3 ul/well of CellTiter-Glo reagent was added into the assay plates using a FRD. After 30 min incubation at room temperature, the luminescence intensity in the plates was measured using a ViewLux (PerkinElmer) plate reader.
% is set by controls: 0 for no effect and ±100 for the full control effect.

Compound	activity change, negative = cytotoxicity
CC(C)CC(O)CC(C)C	6.55% (inactive)
O=CNNC=O	-6.42% [at 81.1 µM] (inactive)
CCC(=O)OCc1ccc(OC)cc1	2.37% (inactive)
CC(C(=O)O)c1ccc(C(=O)c2cccs2)cc1 (stereo not given)	-14.5% (inactive)
CC(=O)NCCO	-8.54% (inactive)
Nc1ccc(S(=O)(=O)NCc2ccccc2)cc1	12% (inactive)
COC(=O)CC(C(C)=O)C(=O)OC (stereo not given)	11.5% (inactive)
CC(C)(C)CCCCCCOC(=O)c1ccccc1C(=O)OCCCCCCC(C)(C)C	9.19% (inactive)
COc1cc(NC(C)CCCN)c2ncccc2c1 (stereo not given)	-13.6% (inactive)
O=C(O)c1cc(Cl)cc(Cl)c1O	-0.174% (inactive)
CC(C)C1CCC(C(=O)N[C@H](Cc2ccccc2)C(=O)O)CC1 (stereo not given in full)	-1.45% (inactive)
CCN(CC)C(=O)N1CCN(C)CC1	1.54% (inactive)
CC(=O)OCC(=O)[C@@]1(OC(C)=O)[C@@H](C)C[C@H]2[C@@H]3C[C@H](F)C4=CC(=O)C=C[C@]4(C)[C@@]3(F)[C@@H](O)C[C@@]21C	1.19% (inactive)
Cc1ccc2nc(N)[nH]c(=O)c2c1Sc1ccncc1	9.57% (inactive)
CCCCOCCOC(=O)c1cccnc1	12.8% (inactive)
OCC(CO)n1cnc(-c2ccc(F)cc2)c1-c1ccnc(Oc2ccccc2)n1	-10.7% (inactive)
COC(OC)OC	6.77% (inactive)
CCCCCCCCCCCSCC(=O)O	-1.49% (inactive)
CCN(CC)C(=O)/C(C#N)=C/c1cc(O)c(O)c([N+](=O)[O-])c1	-10.7% (inactive)
Cc1cccc(C)c1NC(=O)c1cc(S(N)(=O)=O)c(Cl)cc1O	13.1% (inactive)

Compound	activity change, negative = cytotoxicity
CCOC(=O)c1ccc(NC(=O)CN2CCCCC2)cc1	0.669% (inactive)
COC1CCC=CO1 (stereo not given)	-1.9% [at 81.1 µM] (inactive)
FC(F)(F)C(F)(F)C(F)(F)C(F)(F)CCI	2.75% [at 29.1 µM] (inactive)
O=C(O)CCC(=O)OC[C@@H](NC(=O)C(Cl)Cl)[C@H](O)c1ccc([N+](=O)[O-])cc1	-1.36% (inactive)
CCOC(=O)N1CCC(Nc2ccc(Cl)cc2N)CC1	6.41% (inactive)
CC1CCc2nccnc21 (stereo not given)	-2.51% (inactive)
Cc1ccc(NC(=O)N(C)C)cc1NC(=O)N(C)C	9.95% (inactive)
O=C(O)CCS	1.98% [at 81.1 µM] (inactive)
CCCc1nc2c(C)cc(-c3nc4ccccc4n3C)cc2n1Cc1ccc(-c2ccccc2C(=O)O)cc1	0.905% (inactive)
CNC1CCCN(c2c(F)cc3c(=O)c(C(=O)O)cn(C4CC4)c3c2OC)C1 (stereo not given)	6.54% (inactive)
Cc1cc(CCCOc2c(C)cc(-c3noc(C(F)(F)F)n3)cc2C)on1	-21.2% (inactive)
CCC(CO)(CO)CO	0.0639% [at 81.1 µM] (inactive)
O=C1CC[C@@H](C(=O)O)N1	0.44% (inactive)
CCCCCC	7.11% (inactive)
CCCCCCCC/C=C\CCCCCCCC(=O)OCCO	-14.6% [at 81.1 µM] (inactive)
O=C1[C@@H]2[C@H]3CC[C@H](C3)[C@@H]2C(=O)N1CCCCN1CCN(c2ncccn2)CC1	-1.63% (inactive)
CCC(CO)(CO)[N+](=O)[O-]	2.69% (inactive)
CC(C)(O)c1coc(S(=O)(=O)NC(=O)Nc2c3c(cc4c2CCC4)CCC3)c1	-20.9% (inactive)
CC(=O)OCCC1CCCCC1	6.46% (inactive)
CCCCCCCCCCCCCCCCCC(=O)OCC(CC)CCCC (stereo not given)	4% (inactive)

Reference: PubChem BioAssay (Tox21)
